In the supplement of paper PMC10849652 one finds log2 fold change data, which are given here for 37 targets.

Targets with a hit are over-represented here; the source holds about 8,800 in all. About 0.5% of all pairs of compound and target were hits. Values without a mark were called inactive.

Chain of UniProt Q13409 (Q13409 whole entry, looked up): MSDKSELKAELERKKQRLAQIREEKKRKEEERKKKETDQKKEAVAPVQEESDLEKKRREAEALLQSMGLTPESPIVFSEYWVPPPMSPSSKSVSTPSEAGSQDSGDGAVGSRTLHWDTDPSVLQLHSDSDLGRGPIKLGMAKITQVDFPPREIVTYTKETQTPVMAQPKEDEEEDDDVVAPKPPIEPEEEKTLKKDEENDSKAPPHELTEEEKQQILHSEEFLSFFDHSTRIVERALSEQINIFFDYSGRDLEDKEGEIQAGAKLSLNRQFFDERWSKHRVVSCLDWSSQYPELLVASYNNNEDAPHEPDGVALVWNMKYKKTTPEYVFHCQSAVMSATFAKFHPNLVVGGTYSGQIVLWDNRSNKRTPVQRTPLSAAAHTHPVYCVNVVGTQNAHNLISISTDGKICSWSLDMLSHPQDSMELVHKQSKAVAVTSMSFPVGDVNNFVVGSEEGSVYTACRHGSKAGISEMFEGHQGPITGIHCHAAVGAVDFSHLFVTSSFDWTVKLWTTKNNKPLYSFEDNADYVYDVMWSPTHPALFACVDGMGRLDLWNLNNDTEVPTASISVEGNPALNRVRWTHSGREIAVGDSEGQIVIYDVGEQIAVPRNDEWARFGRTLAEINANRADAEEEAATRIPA
Chain of UniProt Q01844 (Q01844 whole entry, looked up): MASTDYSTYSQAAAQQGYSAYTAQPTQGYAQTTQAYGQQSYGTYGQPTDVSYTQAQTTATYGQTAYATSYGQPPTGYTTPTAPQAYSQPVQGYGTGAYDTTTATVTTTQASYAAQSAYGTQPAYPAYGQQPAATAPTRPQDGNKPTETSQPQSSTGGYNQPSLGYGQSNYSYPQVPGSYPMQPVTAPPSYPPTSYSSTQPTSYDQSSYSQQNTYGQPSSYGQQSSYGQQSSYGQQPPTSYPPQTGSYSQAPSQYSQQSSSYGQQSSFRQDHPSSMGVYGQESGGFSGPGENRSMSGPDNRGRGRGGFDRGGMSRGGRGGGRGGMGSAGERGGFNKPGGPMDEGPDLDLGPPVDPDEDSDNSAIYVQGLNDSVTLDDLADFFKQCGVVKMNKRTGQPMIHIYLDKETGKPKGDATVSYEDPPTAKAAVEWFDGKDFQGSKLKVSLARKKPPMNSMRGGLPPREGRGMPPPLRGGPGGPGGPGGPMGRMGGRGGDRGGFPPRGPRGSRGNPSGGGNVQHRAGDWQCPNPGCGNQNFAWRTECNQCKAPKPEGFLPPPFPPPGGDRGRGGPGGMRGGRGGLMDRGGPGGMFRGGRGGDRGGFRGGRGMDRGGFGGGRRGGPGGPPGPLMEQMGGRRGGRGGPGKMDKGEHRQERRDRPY
Chain of UniProt Q9H410 (Q9H410 whole entry, looked up): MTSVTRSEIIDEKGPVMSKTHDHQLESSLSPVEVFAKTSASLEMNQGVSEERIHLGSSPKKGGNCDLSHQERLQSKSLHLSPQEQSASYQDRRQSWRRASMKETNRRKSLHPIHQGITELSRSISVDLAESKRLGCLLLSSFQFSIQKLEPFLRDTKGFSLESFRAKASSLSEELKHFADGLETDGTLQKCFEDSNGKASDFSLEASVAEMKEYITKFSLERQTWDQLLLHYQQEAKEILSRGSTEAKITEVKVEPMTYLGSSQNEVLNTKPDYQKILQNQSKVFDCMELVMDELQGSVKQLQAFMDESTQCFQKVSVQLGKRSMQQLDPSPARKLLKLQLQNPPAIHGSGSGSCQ
Chain of UniProt P51116 (P51116 whole entry, looked up): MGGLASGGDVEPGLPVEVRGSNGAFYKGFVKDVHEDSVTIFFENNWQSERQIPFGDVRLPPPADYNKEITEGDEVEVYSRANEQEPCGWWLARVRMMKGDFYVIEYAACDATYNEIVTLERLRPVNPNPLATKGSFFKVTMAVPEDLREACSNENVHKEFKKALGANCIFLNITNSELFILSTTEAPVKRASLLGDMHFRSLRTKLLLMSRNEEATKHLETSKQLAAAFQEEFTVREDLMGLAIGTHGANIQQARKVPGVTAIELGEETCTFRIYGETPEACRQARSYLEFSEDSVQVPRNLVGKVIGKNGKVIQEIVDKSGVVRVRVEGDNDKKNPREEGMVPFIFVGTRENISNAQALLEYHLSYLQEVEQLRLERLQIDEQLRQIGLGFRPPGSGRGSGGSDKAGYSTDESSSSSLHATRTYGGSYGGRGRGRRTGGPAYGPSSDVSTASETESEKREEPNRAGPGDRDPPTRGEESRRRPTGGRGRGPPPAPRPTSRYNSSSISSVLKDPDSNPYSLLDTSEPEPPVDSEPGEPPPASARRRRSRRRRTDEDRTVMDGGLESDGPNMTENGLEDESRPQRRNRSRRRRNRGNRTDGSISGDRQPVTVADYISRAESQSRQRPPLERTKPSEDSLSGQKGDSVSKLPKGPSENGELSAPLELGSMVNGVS
Chain of UniProt P35916 (P35916 whole entry, looked up): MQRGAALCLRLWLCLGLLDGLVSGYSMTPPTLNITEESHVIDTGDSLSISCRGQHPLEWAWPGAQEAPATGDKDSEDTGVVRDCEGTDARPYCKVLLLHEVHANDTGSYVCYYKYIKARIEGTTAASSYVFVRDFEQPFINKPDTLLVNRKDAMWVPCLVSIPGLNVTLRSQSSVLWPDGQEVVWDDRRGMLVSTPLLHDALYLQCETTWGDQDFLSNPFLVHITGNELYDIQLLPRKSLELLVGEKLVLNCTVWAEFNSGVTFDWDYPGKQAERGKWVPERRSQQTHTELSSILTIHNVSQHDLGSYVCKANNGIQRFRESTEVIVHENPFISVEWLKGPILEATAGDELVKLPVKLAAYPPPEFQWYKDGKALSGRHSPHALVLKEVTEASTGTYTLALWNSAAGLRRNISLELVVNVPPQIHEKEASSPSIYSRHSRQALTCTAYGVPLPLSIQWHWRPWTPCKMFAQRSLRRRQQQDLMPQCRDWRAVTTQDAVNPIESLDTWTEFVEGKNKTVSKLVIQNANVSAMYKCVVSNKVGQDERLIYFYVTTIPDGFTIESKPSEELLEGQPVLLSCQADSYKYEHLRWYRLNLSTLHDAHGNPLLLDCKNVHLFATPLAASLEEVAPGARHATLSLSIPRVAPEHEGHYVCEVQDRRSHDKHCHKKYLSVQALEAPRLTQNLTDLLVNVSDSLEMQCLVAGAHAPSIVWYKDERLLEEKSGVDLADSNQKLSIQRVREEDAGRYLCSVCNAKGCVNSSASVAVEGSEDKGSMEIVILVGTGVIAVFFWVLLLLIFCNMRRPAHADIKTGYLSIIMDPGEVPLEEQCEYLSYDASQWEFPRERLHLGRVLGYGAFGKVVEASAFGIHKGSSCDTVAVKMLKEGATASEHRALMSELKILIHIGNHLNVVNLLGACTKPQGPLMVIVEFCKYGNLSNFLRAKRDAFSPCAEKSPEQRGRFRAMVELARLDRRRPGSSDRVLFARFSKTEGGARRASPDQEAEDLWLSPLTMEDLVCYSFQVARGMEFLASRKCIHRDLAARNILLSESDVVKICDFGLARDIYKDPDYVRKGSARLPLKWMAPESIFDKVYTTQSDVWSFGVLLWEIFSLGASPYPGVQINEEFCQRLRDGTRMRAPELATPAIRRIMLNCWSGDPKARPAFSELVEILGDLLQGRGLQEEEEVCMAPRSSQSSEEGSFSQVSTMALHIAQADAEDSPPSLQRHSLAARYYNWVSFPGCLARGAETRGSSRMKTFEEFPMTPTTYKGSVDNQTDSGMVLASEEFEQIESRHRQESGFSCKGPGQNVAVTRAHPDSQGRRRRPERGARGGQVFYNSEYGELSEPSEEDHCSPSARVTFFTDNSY
Chain of UniProt Q9NPA0 (Q9NPA0 whole entry, looked up): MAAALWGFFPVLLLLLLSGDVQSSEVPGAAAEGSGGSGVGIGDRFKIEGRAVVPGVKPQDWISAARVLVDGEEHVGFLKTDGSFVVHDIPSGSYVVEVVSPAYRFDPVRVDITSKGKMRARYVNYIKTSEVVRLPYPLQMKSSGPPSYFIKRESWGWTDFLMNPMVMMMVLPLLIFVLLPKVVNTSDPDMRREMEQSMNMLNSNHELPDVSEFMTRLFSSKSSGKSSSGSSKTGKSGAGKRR
Chain of UniProt Q06547 (Q06547 whole entry, looked up): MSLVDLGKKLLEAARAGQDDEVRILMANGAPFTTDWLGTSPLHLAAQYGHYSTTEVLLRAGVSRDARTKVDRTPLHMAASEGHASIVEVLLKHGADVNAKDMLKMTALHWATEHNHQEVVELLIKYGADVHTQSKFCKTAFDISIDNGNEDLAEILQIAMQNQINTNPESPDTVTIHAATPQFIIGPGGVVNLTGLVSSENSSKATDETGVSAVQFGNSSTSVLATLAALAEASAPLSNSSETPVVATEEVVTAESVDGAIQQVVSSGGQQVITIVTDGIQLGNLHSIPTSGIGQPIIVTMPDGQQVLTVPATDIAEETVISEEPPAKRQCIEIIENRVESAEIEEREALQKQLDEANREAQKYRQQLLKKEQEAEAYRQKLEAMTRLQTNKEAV
Chain of UniProt P04406 (P04406 whole entry, looked up): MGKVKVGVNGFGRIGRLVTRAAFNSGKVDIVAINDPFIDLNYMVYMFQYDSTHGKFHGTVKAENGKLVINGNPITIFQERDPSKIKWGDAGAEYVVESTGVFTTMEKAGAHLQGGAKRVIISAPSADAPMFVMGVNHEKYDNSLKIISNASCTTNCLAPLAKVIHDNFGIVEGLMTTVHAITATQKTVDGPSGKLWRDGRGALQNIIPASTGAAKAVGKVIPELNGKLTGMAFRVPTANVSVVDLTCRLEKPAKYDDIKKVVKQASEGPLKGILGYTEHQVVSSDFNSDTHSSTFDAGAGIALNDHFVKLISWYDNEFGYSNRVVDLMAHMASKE
Chain of UniProt Q56P03 (Q56P03 whole entry, looked up): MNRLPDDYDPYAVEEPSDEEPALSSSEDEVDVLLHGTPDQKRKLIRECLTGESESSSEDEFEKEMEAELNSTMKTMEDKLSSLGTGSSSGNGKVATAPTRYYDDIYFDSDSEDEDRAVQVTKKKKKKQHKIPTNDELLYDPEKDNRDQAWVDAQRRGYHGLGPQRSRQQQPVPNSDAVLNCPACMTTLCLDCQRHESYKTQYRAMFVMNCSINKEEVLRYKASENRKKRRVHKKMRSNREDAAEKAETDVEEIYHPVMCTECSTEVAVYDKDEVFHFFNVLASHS

Compound in one assay: CCCS(=O)(=O)Nc1ccc(F)c(C(=O)c2c[nH]c3ncc(-c4ccc(Cl)cc4)cc23)c1F [vemurafenib]
Briefly: log2 fold change, soluble protein after heating vs DMSO (PISA); higher = thermal stabilisation; K562 lysate, 10 uM; active = over 0.2 and 3.5 SD of the protein, either way, in both replicates (recomputed). In short, it runs like this:
(§1)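 Values give the log-two fold change in thermal stability against solvent controls, from duplicates. Crude K562 extract at 1 mg/mL protein, made by dounce homogenisation in PBS pH 7.4 with 1 mM MgCl2, was treated with 10 μM compound for 30 min. After 3 min heating across 48°C-58°C, aliquots were pooled, adjusted to 0.5% NP-40 at 4°C and centrifuged at 21,000xg for 90 min. The supernatant was measured by TMTpro 16plex LC-MS/MS with channel sums equalised.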
On to GEMIN4 (UniProt P57678), for which the log2 fold change was 0.036.
Same read-out and setting: the result for ERAL1 (UniProt O75616) reads -0.058.
As to EMC7 (UniProt Q9NPA0), the log2 fold change is 0.034.
As to EED, A0A5F9ZI63, the log2 fold change is -0.019.
Still for that read-out and setting: with FAM118B (UniProt Q9BPY3) the figure was -0.06.
Same read-out and setting: with GBF1 (UniProt Q92538) the figure was 0.023; with FAT2 (UniProt Q9NYQ8), 0.213.
Still for that read-out and setting: the result for FLT4 (UniProt P35916) reads -0.069; that for ERLIN1 (UniProt O75477), 0.01; that for EAPP (UniProt Q56P03), 0.246.
Take GIGYF2 (UniProt Q6Y7W6): the log2 fold change is -0.001.
Still for that read-out and setting: with FOXK1 (UniProt P85037) the figure was -0.01; with EIF2B4 (UniProt Q9UI10), -0.064; with GAPDH (UniProt P04406), -0.031.
Still for that read-out and setting: the result for EEF1AKMT4 (UniProt P0DPD7) reads 0.135.
Still for that read-out and setting: with FYCO1 isoform 4 (UniProt Q9BQS8) the figure was 0.024; with ETHE1 (UniProt O95571), -0.018.
On to FBXO22 (UniProt Q8NEZ5), for which the log2 fold change was 0.017.
The same measure, in the same setting: with EP300 (UniProt Q09472) the figure was -0.018; with GEMIN2 (UniProt O14893), 0.061; with DYNC1I2 isoform 2 (UniProt Q13409), -0.073.
In the case of DYNC1I2 isoform 5 (UniProt Q13409), the log2 fold change was -0.015.
Still for that read-out and setting: with FBXO45 (UniProt P0C2W1) the figure was -0.064.
Same read-out and setting: the result for EPB41, A0A2R8Y783 reads 0.129.
Take FYN (UniProt P06241): the log2 fold change is -0.036.
The same measure, in the same setting: the result for GAA (UniProt P10253) reads 0.068; that for FXR2 (UniProt P51116), 0.
On the same count and under the same terms, the result for FPGT (UniProt O14772) reads -0.008; that for FHOD1 (UniProt Q9Y613), -0.018; that for EFCAB14 (UniProt O75071), 0.022.
With DSN1 (UniProt Q9H410), the log2 fold change was 0.
In the case of FAM83D (UniProt Q9H4H8), the log2 fold change is -0.015.
On the same count and under the same terms, the result for EWSR1 isoform 5 (UniProt Q01844) reads 0.033; that for FAM83A (UniProt Q86UY5), 0.038; that for GABPB1 isoform 3 (UniProt Q06547), 0.057.
As for DUS2 (UniProt Q9NX74), the log2 fold change is 0.022.
On the same count and under the same terms, the result for EIF2AK2 (UniProt P19525) reads 0.025.

Compound in another assay: CCCS(=O)(=O)Nc1ccc(F)c(C(=O)c2c[nH]c3ncc(Cl)cc23)c1F
The description is as above. In short, it runs like this: as §1
GEMIN4 (UniProt P57678): the log2 fold change was 0.025.
The same measure, in the same setting: with ERAL1 (UniProt O75616) the figure was -0.016; with EMC7 (UniProt Q9NPA0), 0.004.
On the same count and under the same terms, the result for EED, A0A5F9ZI63 reads 0.034; that for FAM118B (UniProt Q9BPY3), 0.03; that for GBF1 (UniProt Q92538), 0.04.
The same measure, in the same setting: the result for FAT2 (UniProt Q9NYQ8) reads 0.19.
FLT4 (UniProt P35916): the log2 fold change is -0.046.
Same read-out and setting: the result for ERLIN1 (UniProt O75477) reads 0.013; that for EAPP (UniProt Q56P03), 0.038.
As for GIGYF2 (UniProt Q6Y7W6), the log2 fold change is -0.017.
With FOXK1 (UniProt P85037), the log2 fold change is 0.008.
On the same count and under the same terms, the result for EIF2B4 (UniProt Q9UI10) reads 0.026; that for GAPDH (UniProt P04406), 0.002; that for EEF1AKMT4 (UniProt P0DPD7), 0.008.
With FYCO1 isoform 4 (UniProt Q9BQS8), the log2 fold change was 0.019.
With ETHE1 (UniProt O95571), the log2 fold change is 0.022.
On the same count and under the same terms, with FBXO22 (UniProt Q8NEZ5) the figure was 0.001; with EP300 (UniProt Q09472), -0.01; with GEMIN2 (UniProt O14893), -0.017.
The same measure, in the same setting: with DYNC1I2 isoform 2 (UniProt Q13409) the figure was 0.042; with DYNC1I2 isoform 5 (UniProt Q13409), 0.013.
Still for that read-out and setting: with FBXO45 (UniProt P0C2W1) the figure was 0.088; with EPB41, A0A2R8Y783, 0.063; with FYN (UniProt P06241), -0.01.
GAA (UniProt P10253): the log2 fold change was -0.101.
As to FXR2 (UniProt P51116), the log2 fold change is 0.041.
On the same count and under the same terms, with FPGT (UniProt O14772) the figure was 0.011.
Same read-out and setting: with FHOD1 (UniProt Q9Y613) the figure was 0.018; with EFCAB14 (UniProt O75071), 0.001.
Same read-out and setting: the result for DSN1 (UniProt Q9H410) reads 0.043.
Turning to FAM83D (UniProt Q9H4H8), the log2 fold change is 0.
Same read-out and setting: the result for EWSR1 isoform 5 (UniProt Q01844) reads -0.023; that for FAM83A (UniProt Q86UY5), -0.002.
Same read-out and setting: with GABPB1 isoform 3 (UniProt Q06547) the figure was 0.074.
For DUS2 (UniProt Q9NX74), the log2 fold change was 0.032.
Still for that read-out and setting: with EIF2AK2 (UniProt P19525) the figure was 0.012.
